Consider eleven molecules from the supplement of paper PMC13380429.

The subject of experiment [1] is Vero E6 infected with SARS-CoV-2. Kind of experiment: morphology score (similarity to uninfected cells); higher = more like uninfected cells. Particulars: 24 h.
The test system is the same in experiment [2]. Description: SARS-CoV-2 infection rate relative to infected DMSO; higher = more infection, active = 60 or less. Particulars: 24 h.

In turn, `O=C1C(=O)N(Cc2ccc(Cl)c(Cl)c2)c2ccccc21` [apoptosis-activator-II] (10 µM) yielded a morphology score in experiment [1] of 0.0389. Also, the SARS-CoV-2 infection rate in experiment [2] is 104% (inactive).
`O=c1c(-c2ccccc2)c1-c1ccccc1` [diphencyprone] (10 µM) registered a morphology score in experiment [1] of -0.0547. Besides, the SARS-CoV-2 infection rate in experiment [2] was 100% (inactive).
In the case of `Cc1c(Cl)cccc1S(=O)(=O)Nc1nc(NCCc2ccccc2)nc2c1CN(Cc1ccccc1)CC2` (10 µM), the morphology score in experiment [1] amounted to 0.104. For the same molecule, in experiment [2], the SARS-CoV-2 infection rate is 94.5% (inactive).
In the case of `COc1nc(C)cnc1NS(=O)(=O)c1cccnc1-c1ccc(-c2nnco2)cc1` [zibotentan] (10 µM), the morphology score in experiment [1] was 0.109. Moreover, the SARS-CoV-2 infection rate in experiment [2] was 120% (inactive).
`CNC(C)(C)Cc1ccccc1` [mephentermine] (10 µM): the morphology score in experiment [1] was -0.196. In addition, the SARS-CoV-2 infection rate in experiment [2] is 117% (inactive).
For the molecule `C[C@@H]1NC(C)(C)CO[C@@]1(O)c1cccc(Cl)c1` [radafaxine] (10 µM), the morphology score in experiment [1] is -0.0433. In addition, the SARS-CoV-2 infection rate in experiment [2] is 110% (inactive).
In experiment [1], `O=C1c2cccc3c2[C@H](CCC3)CN1[C@@H]1CN2CCC1CC2` [palonosetron] (10 µM) displayed a morphology score of 0.324. Moreover, the SARS-CoV-2 infection rate in experiment [2] was 91.5% (inactive).
The molecule `COC(=O)c1sccc1S(=O)(=O)Nc1ccc(Nc2ccccc2)cc1OC` (10 µM) had a morphology score in experiment [1] of 0.112. The SARS-CoV-2 infection rate in experiment [2] was 95% (inactive).
In the case of `COC(=O)C1=C(C)NC(C)=C(C(=O)OC(C)C)[C@@H]1c1cccc2nonc12` [isradipine] (10 µM), the morphology score in experiment [1] is -0.0665. Besides, in experiment [2], the SARS-CoV-2 infection rate is 104% (inactive).
Consider `CC1CCC(NC(=O)N(CCCl)N=O)CC1` (configuration not stated) [semustine] (10 µM), for which the morphology score in experiment [1] is -0.0906. The SARS-CoV-2 infection rate in experiment [2] is 116% (inactive).
In the case of `O=C(c1cccc(Br)c1)N1CCC(N2CCCC2)CC1` (10 µM), in experiment [1], the morphology score is -0.00696. Further, the SARS-CoV-2 infection rate in experiment [2] is 106% (inactive).
